What all share (settings): mRNA level, 48 h; actives raise or lower the signal
Read-out in assay [1]: adenosine kinase (ADK) gene, ADK (gene 132)
Kind of assay: LTEA_HepaRG_ADK: Life Technologies and Expression Analysis (LTEA) Assay for adenosine kinase (ADK) gene using HepaRG (AID 2283471). Put shortly:
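Read-out is ADK transcript level measured by qRT-PCR and normalised to three housekeeping genes. Cells are human HepaRG, dosed for 48 h at up to 100 uM in 0.5% DMSO. Gain or loss of signal is fitted against DMSO controls.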

Read-out in assay [2]: Alpha-fetoprotein (AFP) gene, AFP (gene 174)
Kind of assay: LTEA_HepaRG_AFP: Life Technologies and Expression Analysis (LTEA) Assay for Alpha-fetoprotein (AFP) gene using HepaRG (AID 2283472). Put shortly: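 AFP transcript measured by TaqMan qRT-PCR with three housekeeping genes for normalization, after 48 h chemical treatment of HepaRG cells (top 100 uM, half-log steps, 0.5% DMSO). Gain or loss fitted against vehicle.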

Read-out in another assay: BCL2L11 (gene 10018)
The assay is described as follows: LTEA_HepaRG_BCL2L11: Life Technologies and Expression Analysis (LTEA) Assay for Bcl-2 (BCL2L11) gene using HepaRG (AID 2283473). The method in brief:
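Differentiated human HepaRG cells were exposed 48 h in serum-free induction medium to eight half-log concentrations up to 100 uM in 0.5% DMSO, in duplicate. BCL2L11 mRNA was quantified by TaqMan qRT-PCR, normalized to ACTB, GAPDH and POLR2A; induction or repression fitted versus DMSO.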

Read-out in assay [3]: Bcl-2 (BID) gene, BID (gene 637)
The assay is described as follows: LTEA_HepaRG_BID: Life Technologies and Expression Analysis (LTEA) Assay for Bcl-2 (BID) gene using HepaRG (AID 2283476). The method in brief: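 Duplicate 48 h treatments of HepaRG cells in serum-free induction medium spanned 100 uM downward in half-log steps, 0.5% DMSO. Transcript change quantified by qRT-PCR against three housekeeping genes, fitted up or down versus DMSO.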

Read-out in assay [4]: Cytochrome P450 (CYP24A1), CYP24A1 (gene 1591)
Kind of assay: LTEA_HepaRG_CYP24A1: Life Technologies and Expression Analysis (LTEA) Assay for Cytochrome P450 (CYP24A1) using HepaRG (AID 2283478). Put shortly:
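HepaRG cells plated 48 h, then exposed in duplicate in serum-free induction medium for 48 h to 8-point half-log series from 100 uM in 0.5% DMSO. CYP24A1 mRNA by Fluidigm qRT-PCR, normalized to ACTB, GAPDH, POLR2A; bidirectional fit versus DMSO.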

Read-out in assay [5]: cysteine-aspartic acid protease (CASP8), CASP8 (gene 841)
The assay is described as follows: LTEA_HepaRG_CASP8: Life Technologies and Expression Analysis (LTEA) Assay for cysteine-aspartic acid protease (CASP8) using HepaRG (AID 2283480). Put shortly: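 qRT-PCR readout of CASP8 mRNA, normalized to three housekeeping genes, after 48 h chemical exposure of HepaRG cells; 8-point half-log series, top 100 uM, 0.5% DMSO vehicle. Bidirectional curve fitting against DMSO baseline.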

Read-out in assay [6]: Cytochrome P450 (CYP2B6), CYP2B6 (gene 1555)
The assay is described as follows: LTEA_HepaRG_CYP2B6: Life Technologies and Expression Analysis (LTEA) Assay for Cytochrome P450 (CYP2B6) using HepaRG (AID 2283481). The method in brief:
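Differentiated human HepaRG cells in serum-free induction medium, dosed in duplicate for 48 h over 8 half-log concentrations topping at 100 uM (0.5% DMSO). CYP2B6 mRNA measured by TaqMan qRT-PCR, normalized to ACTB, GAPDH, POLR2A; bidirectional fit versus DMSO.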

Read-out in assay [7]: Cytochrome P450 2C19 (Homo sapiens) (UniProt P33261)
Kind of assay: LTEA_HepaRG_CYP2C19: Life Technologies and Expression Analysis (LTEA) Assay for CYP2C19 using HepaRG (AID 2283482). Put shortly:
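Differentiated HepaRG cells in serum-free induction medium exposed 48 h in duplicate, 8 concentrations from 100 uM by half-log steps in 0.5% DMSO. CYP2C19 mRNA measured by TaqMan qRT-PCR, normalized to ACTB, GAPDH, POLR2A. Bidirectional fit versus DMSO.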

Read-out in the next assay: CYP2C8 (gene 1558)
The assay is described as follows: LTEA_HepaRG_CYP2C8: Life Technologies and Expression Analysis (LTEA) Assay for CYP2C8 using HepaRG (AID 2283483). Put shortly:
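HepaRG (human liver line), 48 h chemical exposure, 8-pt half-log series from 100 uM, 0.5% DMSO vehicle. Readout: CYP2C8 transcript by qRT-PCR, housekeeping-normalized. Bidirectional fit vs DMSO baseline.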

Read-out in a further assay: CYP2C9 (gene 1559)
Kind of assay: LTEA_HepaRG_CYP2C9: Life Technologies and Expression Analysis (LTEA) Assay for CYP2C9 using HepaRG (AID 2283484). Put shortly:
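HepaRG, 48 h dosing, 8-pt half-log series, top 100 uM, 0.5% DMSO vehicle. Read-out: CYP2C9 transcript by TaqMan qRT-PCR, housekeeping-normalized (ACTB/GAPDH/POLR2A). Gain or loss fitted vs DMSO baseline.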

Read-out in another assay: CYP2E1 (gene 1571)
Kind of assay: LTEA_HepaRG_CYP2E1: Life Technologies and Expression Analysis (LTEA) Assay for CYP2E1 using HepaRG (AID 2283485). The method in brief:
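CYP2E1 transcript measured by Fluidigm qRT-PCR against three housekeeping genes in human HepaRG cells treated 48 h (top 100 uM, half-log steps, 0.5% DMSO vehicle). Gain or loss fitted relative to DMSO baseline.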

Read-out in another assay: CYP4A11 (gene 1579)
The assay is described as follows: LTEA_HepaRG_CYP4A11: Life Technologies and Expression Analysis (LTEA) Assay for CYP4A11 using HepaRG (AID 2283486). The method in brief: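 Differentiated HepaRG cells, 48 h after plating, exposed in duplicate for 48 h to 8 half-log concentrations up to 100 uM in 0.5% DMSO in serum-free induction medium. CYP4A11 mRNA measured by TaqMan qRT-PCR, normalized to ACTB, GAPDH and POLR2A.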

Read-out in assay [8]: Cytochrome P450 3A4 (Homo sapiens) (UniProt P08684)
Kind of assay: LTEA_HepaRG_CYP3A4: Life Technologies and Expression Analysis (LTEA) Assay for CYP3A4 using HepaRG (AID 2283487). Put shortly: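 HepaRG, 48 h exposure, 8-pt CRC from 100 uM (half-log), 0.5% DMSO, duplicates; serum-free induction medium. Readout: CYP3A4 mRNA, qRT-PCR, ACTB/GAPDH/POLR2A normalization. Bidirectional fit vs DMSO.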

Read-out in assay [9]: DNA damage-inducible transcript 3 (DDIT3), DDIT3 (gene 1649)
Kind of assay: LTEA_HepaRG_DDIT3: Life Technologies and Expression Analysis (LTEA) Assay for DNA damage-inducible transcript 3 (DDIT3) using HepaRG (AID 2283488). The method in brief:
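DDIT3 transcript was quantified by qRT-PCR with ACTB/GAPDH/POLR2A normalization after 48 h chemical treatment of differentiated HepaRG cells in 0.5% DMSO. Dosing was eight-point, half-log, top 100 uM, duplicate wells. Curves fitted bidirectionally versus DMSO.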

Read-out in assay [10]: Pro-epidermal growth factor (Homo sapiens) (UniProt P01133)
The assay is described as follows: LTEA_HepaRG_EGF: Life Technologies and Expression Analysis (LTEA) Assay for Epidermal growth factor (EGF) using HepaRG (AID 2283489). Put shortly:
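HepaRG cells (~100,000/well, 48 h pre-culture) exposed in duplicate for 48 h in serum-free induction medium to 8 half-log concentrations up to 100 uM in 0.5% DMSO. EGF mRNA by qRT-PCR, normalized to ACTB/GAPDH/POLR2A; bidirectional fit versus DMSO.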

Read-out in the next assay: Caspase-3 (Homo sapiens) (UniProt P42574)
Kind of assay: LTEA_HepaRG_CASP3: Life Technologies and Expression Analysis (LTEA) Assay for cysteine-aspartic acid protease (CASP3) using HepaRG (AID 2283477). The method in brief: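 Differentiated HepaRG cells, plated 48 h, were treated in duplicate in serum-free induction medium for 48 h with eight half-log concentrations up to 100 uM in 0.5% DMSO. CASP3 mRNA measured by qRT-PCR, normalized to ACTB, GAPDH, POLR2A.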

The AC50 is the concentration at which the activity in the assay is half-maximal.

The structures appear in SMILES notation. Active and inactive are the calls of the source. Rule for the calls: active = hit-call score of the fitted dose curve at least 0.9, where 1 is the maximum; inactive = score below 0.9.

Sequence of Cytochrome P450 2C19 (Homo sapiens) (P33261 whole entry, looked up): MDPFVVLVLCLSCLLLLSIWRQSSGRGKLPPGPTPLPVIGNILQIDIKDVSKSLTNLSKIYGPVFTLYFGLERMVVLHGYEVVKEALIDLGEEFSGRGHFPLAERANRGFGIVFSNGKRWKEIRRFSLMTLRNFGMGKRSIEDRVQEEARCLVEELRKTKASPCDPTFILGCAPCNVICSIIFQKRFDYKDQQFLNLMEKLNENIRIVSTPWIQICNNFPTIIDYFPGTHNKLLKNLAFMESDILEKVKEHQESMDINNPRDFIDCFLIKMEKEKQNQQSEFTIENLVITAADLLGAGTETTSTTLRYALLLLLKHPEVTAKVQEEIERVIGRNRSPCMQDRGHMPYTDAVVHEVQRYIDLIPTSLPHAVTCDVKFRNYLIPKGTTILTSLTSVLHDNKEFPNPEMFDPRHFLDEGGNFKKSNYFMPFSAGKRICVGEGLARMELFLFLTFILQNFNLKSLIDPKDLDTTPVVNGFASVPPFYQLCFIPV
Sequence of Cytochrome P450 3A4 (Homo sapiens) (P08684 whole entry, looked up): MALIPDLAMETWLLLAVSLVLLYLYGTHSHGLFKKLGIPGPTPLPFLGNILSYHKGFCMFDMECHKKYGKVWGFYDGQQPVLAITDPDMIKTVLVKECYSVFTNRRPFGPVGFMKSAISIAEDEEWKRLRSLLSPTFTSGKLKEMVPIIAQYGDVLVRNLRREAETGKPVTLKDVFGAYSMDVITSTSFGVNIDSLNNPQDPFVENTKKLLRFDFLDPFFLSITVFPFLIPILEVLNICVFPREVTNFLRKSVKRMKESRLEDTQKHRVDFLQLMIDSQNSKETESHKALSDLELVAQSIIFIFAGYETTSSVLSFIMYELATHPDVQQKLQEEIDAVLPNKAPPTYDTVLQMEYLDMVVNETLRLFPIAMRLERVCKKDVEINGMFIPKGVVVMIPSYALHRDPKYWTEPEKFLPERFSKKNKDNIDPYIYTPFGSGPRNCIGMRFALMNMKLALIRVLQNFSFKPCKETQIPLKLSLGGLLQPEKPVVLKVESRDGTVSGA
Sequence of Caspase-3 (Homo sapiens) (P42574 whole entry, looked up): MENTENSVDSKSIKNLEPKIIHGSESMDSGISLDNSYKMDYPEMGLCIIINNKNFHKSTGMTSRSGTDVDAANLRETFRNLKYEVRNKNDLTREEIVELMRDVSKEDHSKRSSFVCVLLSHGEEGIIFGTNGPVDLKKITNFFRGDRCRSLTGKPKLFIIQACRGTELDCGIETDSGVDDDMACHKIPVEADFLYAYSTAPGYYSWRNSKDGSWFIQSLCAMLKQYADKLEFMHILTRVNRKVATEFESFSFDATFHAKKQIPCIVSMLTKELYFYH

As for `CC1(c2ccc(Oc3ccccc3)cc2)OC(=O)N(Nc2ccccc2)C1=O` (stereo unspecified), the AC50 in assay [1] was 73.7 µM (active); in [2], 9.81 µM (active); with BCL2L11 (gene 10018), 11.7 µM (active); in [5], 11.7 µM (active); in assay [6], 8.83 µM (active); in [7] it was 26.3 µM (active). Besides, the concentration at half-maximal activity (AC50) with CYP2C8 (gene 1558) is 15.9 µM (active); with CYP2C9 (gene 1559) it was 17.4 µM (active); with CYP2E1 (gene 1571), 5.56 µM (active); in the assay with CYP4A11 (gene 1579), 8.16 µM (active); in assay [8], 26.2 µM (active); in assay [9], 8.41 µM (active). Moreover, the outcome in assay [3], in assay [4] and in assay [10] was inactive.

On to `O=[N+]([O-])/N=C1\NCCN1Cc1ccc(Cl)nc1`, for which the AC50 in assay [1] was 35.2 µM (active); in [2], 31.7 µM (active); with BCL2L11 (gene 10018), 23.3 µM (active); in [6], 13.2 µM (active); in assay [7], 34 µM (active); in the assay with CYP2C8 (gene 1558), 74.1 µM (active). Also, the AC50 with CYP2C9 (gene 1559) is 38.1 µM (active); in the assay with CYP2E1 (gene 1571), 34.8 µM (active); in [10], 30.2 µM (active). In addition, the molecule was called inactive (in assay [3]; in [4]; in [5]; with CYP4A11 (gene 1579); in assay [8]; in assay [9]).

Regarding `CN1CSC(=S)N(C)C1`, the molecule was classed as inactive (in [1]; in assay [2]; in the assay with BCL2L11 (gene 10018); in assay [3]; in assay [4]; in assay [5]). The molecule was called inactive (in assay [6]; in [7]; with CYP2C8 (gene 1558); with CYP2C9 (gene 1559); with CYP2E1 (gene 1571); with CYP4A11 (gene 1579)). The result in assay [8], in assay [9] and in [10] was inactive.

Regarding `CCC(C)(NC(=O)c1cc(Cl)c(C)c(Cl)c1)C(=O)CCl` (stereo unspecified), the AC50 was 92.1 µM (active) in [1]; 76 µM (active) in [2]; 82.9 µM (active) in [3]; 92.4 µM (active) in the assay with Caspase-3 (Homo sapiens); 89.8 µM (active) in assay [5]; 90.1 µM (active) in assay [6]. The AC50 is 85.4 µM (active) in [7]; 81.6 µM (active) with CYP2C8 (gene 1558); 79.5 µM (active) with CYP2C9 (gene 1559); 44 µM (active) with CYP2E1 (gene 1571); 50.2 µM (active) with CYP4A11 (gene 1579); 88.2 µM (active) in [8]. Besides, the AC50 in assay [9] is 78.3 µM (active). Further, the outcome (with BCL2L11 (gene 10018); in assay [4]; in [10]) was inactive.

On to `O=C(O)COc1ccc(Cl)cc1Cl`, for which the call (in assay [1]; in assay [2]; with BCL2L11 (gene 10018); in [3]; in [4]; in assay [5]) was inactive. Further, the result (with CYP2C9 (gene 1559); in assay [8]; in assay [9]; in assay [10]) was inactive. Besides, the concentration at half-maximal activity (AC50) in [6] was 20.8 µM (active); in [7], 19.6 µM (active); with CYP2C8 (gene 1558) it was 22 µM (active); with CYP2E1 (gene 1571) it was 29.3 µM (active); in the assay with CYP4A11 (gene 1579) it was 38.1 µM (active).

As to `CC(C)N(C(=O)COc1nnc(C(F)(F)F)s1)c1ccc(F)cc1`, the outcome (in [1]; with BCL2L11 (gene 10018); in assay [3]; in assay [4]; in assay [5]; in [6]) was inactive. The molecule was classed as inactive (in assay [7]; with CYP2C8 (gene 1558); with CYP2C9 (gene 1559); in the assay with CYP4A11 (gene 1579); in [8]; in assay [9]). The molecule was called inactive in assay [10]. Besides, the half-maximal activity concentration (AC50) is 37.6 µM (active) in assay [2] and 42.2 µM (active) in the assay with CYP2E1 (gene 1571).

The record behind these values is PubChem BioAssay (EPA / NIEHS).
